Platelet DG rel = platelet dense granule release activity; human platelet-rich plasma, SFLLRN dense granule ATP release, luminescence; inhibition, %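 (compounds screened at 7.5 µM in platelet-rich plasma)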; actives 0.22% (n = 300,000);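 active = mean replicate score, as percent of positive control, at or above 50; inconclusive = mean below 50 but at least one replicate at or above 50; inactive = mean and every replicate below 50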
SKKanGAS inh = blocks kanamycin growth of S. pyogenes SKKanGAS strain; AID 1662; actives 1.3% (n = 300,000); inhibition, % at 7.5 µM; BacTiter-Glo, 6 h;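 active = mean replicate score, as percent of positive control median, at least 50; inconclusive = mean below 50 but one replicate at or above 50; inactive = mean and every replicate below 50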;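 note: strain carries kanamycin resistance gene driven by streptokinase promoter and grows in 40 µg/ml kanamycin; loss of luminescence reflects streptokinase promoter inhibition or plain growth inhibition; 0% = median of DMSO wells and 100% = positive control at its reference dose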
TPT1 inh = inhibitors of Candida albicans tRNA 2'-phosphotransferase TPT1; recombinant caTPT1, FP RNA substrate dephosphorylation; inhibition, % at 5 µM; actives 0.81% (n = 300,000); AID 1962;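 active = inhibition above the mean of all tested compounds plus 3 SD, set per screening campaign, cut at about 24% in these data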;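 note: plate controls were DMSO alone for no effect and ferristatin control at 100 nM for full effect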
Rtt109 HAT inh = C. albicans Rtt109 histone acetyltransferase inhibition; AID 540336; inhibition, % at 34.9 µM; actives 0.16% (n = 330,000); purified Rtt109/Vps75, ThioGlo CoA-SH fluorescence, 4 h;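 active = inhibition of at least 50% in every replicate; inconclusive = best replicate reaches 50% inhibition but some replicates fall short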
PHOSPHO1 block = inhibitors of human PHOSPHO1 phosphatase; actives 1.1% (n = 290,000); recombinant PHOSPHO1, absorbance phosphatase assay; AID 1565; inhibition, % at 13.3 µM; in the data active = inhibition above about 60%
Target sequence (Q8TCT1 whole entry, looked up): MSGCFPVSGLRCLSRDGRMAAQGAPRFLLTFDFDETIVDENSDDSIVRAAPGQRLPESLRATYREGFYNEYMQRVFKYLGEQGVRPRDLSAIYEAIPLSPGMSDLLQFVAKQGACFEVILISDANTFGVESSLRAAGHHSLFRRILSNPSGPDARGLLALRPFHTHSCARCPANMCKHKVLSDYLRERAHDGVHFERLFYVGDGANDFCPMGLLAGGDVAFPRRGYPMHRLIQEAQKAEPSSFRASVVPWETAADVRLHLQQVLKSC
WT yeast gro inh = growth inhibition of WT yeast, mitochondrial fusion screen; inhibition, % at 10 µM; actives 2.1% (n = 190,000); AID 1362; mitochondrial fusion phenotypic screen, WT strain; in the data active = inhibition above about 58%; tested in S. cerevisiae
Numbers without * were called inactive; ? = inconclusive; / = no result shown. The list is not random: actives were taken first. Their share in the collection is about 3.9%.

SMILES	Platelet DG rel	SKKanGAS inh	TPT1 inh	Rtt109 HAT inh	PHOSPHO1 block	WT yeast gro inh
CC(=O)Nc1ccc(NC(=O)C(C)OC(=O)CSc2ccc(Br)cc2C)cc1 (centres undefined)	-9	-2	-1	-2	-18	/
Cc1ccc(CCNS(=O)(=O)c2cc3c(cc2Cl)NC(=O)CO3)cc1	-2	0	1	-16	15	/
Cc1[nH]n(-c2ccccc2)c(=O)c1C=NC1CCCCC1	2	14	-2	59*	-23	-5
CC(C)C(=O)N(c1ccc2oc(=O)sc2c1)S(=O)(=O)c1cccs1	-9	0	2	-10	87*	9
CC(O)c1n(C)c(Cl)c[n+]1C (centres undefined)	-1	9	1	-9	79*	0
CC(=O)N(c1ccc2oc(=O)sc2c1)S(=O)(=O)c1cccc2cccnc12	-9	-5	-4	135*	46	/
CCc1ccc(-c2nc(CN3CCC(C(=O)NCc4ccccc4OC)CC3)c(C)o2)cc1	-5	-3	0	-5	77*	22
O=C(Nc1cccc(Cl)c1)O/N=C\c1ccncc1	4	2	-9	1	36	-21
CC(=O)Nc1ccc(NC(=O)C(C)n2nc([N+](=O)[O-])c(Br)c2C)cc1 (centres undefined)	1	2	-2	/	63*	-10
CC(C)c1ccc(CCNC(=O)CCNS(=O)(=O)c2ccc(Br)cc2)cc1	/	/	/	-1	/	/
O=[N+]([O-])c1ccc(O)c(C=Nc2ccc3c(c2)OCO3)c1	-3	8	-1	6	6	/
O=C(CCNC(=O)c1ccco1)NNC(=O)c1ccc(Br)cc1	/	/	/	9	/	/
CCOC(=O)C1=NN(c2cccc(C)c2)C2(S1)SC(C(C)=O)=C(C)N2c1ccccc1 (centres undefined)	0	1	2	-3	62*	77*
NC(=O)c1c(N)sc2c1CCCCC2	8	-1	1	2	97*	4
CC(C)[C@H](NC(=O)c1ccccc1Cl)C(=O)Nc1nc(-c2ccccn2)cs1	-30	79*	2	2	40	40
O=C(CSc1nccn1-c1cccc(Cl)c1)Nc1ccc2c(c1)OCCO2	1	-2	4	-2	74*	-2
CCCCC[n+]1ccn(C2=C([O-])c3ccccc3C(=O)/C2=N\S(=O)(=O)c2ccc(Cl)cc2)c1	4	73*	-3	0	24	/
O=C(NC(=S)NCc1ccc(Cl)cc1)c1ccco1	/	/	/	-2	/	/
O=[N+]([O-])c1cc2c(c(CSc3nnc(Nc4ccccc4)s3)c1)OCOC2	7	16	-2	4	100*	-3
CN(Cc1ccccc1)c1nc(CN2CCOCC2)nc2scc(-c3ccccc3)c12	-8	40	0	7	3	69*
CCCCOc1ccc(-c2nc(=S)[nH][nH]2)cc1	6	7	3	-5	80*	21
O=C1OC(/C=C/c2ccccc2)=NC/1=C\c1cccnc1	-7	-18	-3	-2	43	-7
Clc1cccc(N/N=C(\Cc2nc3ccccc3[nH]2)c2ccccc2)c1	-5	91*	-1	7	-1	62
COc1ccccc1NC(=O)Nc1nc(CC(=O)N2CCN(c3ccccc3OC)CC2)cs1	-2	59*	-3	24	/	/
CC(C)C(NC(=O)c1ccc(C(C)(C)C)cc1)C(=O)NC1=NCCS1 (centres undefined)	6	3	-1	8	13	63*
SMILES	Platelet DG rel	SKKanGAS inh	TPT1 inh	Rtt109 HAT inh	PHOSPHO1 block	WT yeast gro inh
CCNc1nc(Oc2ccc(Cl)cc2Cl)cc(C(F)(F)F)n1	5	12	1	9	-11	52
CCCCC(=O)c1c(O)c2ccccc2oc1=O	1	15	-3	0	26	-12
CN(C(=O)c1ccc2c(Cl)c3c(nc2c1)CCC3)c1ccccc1	1	-15	5	1	-23	37
Cc1ccc(S(=O)(=O)N2CCOCC2)cc1C(=O)NCc1ccccc1CN1CCCC1	/	/	/	-15	/	/
c1ccc(-c2ccc(-n3ccnc3)cc2)cc1	3	0	1	0	-6	-28
CC(C)c1ccc(NC(=O)C2CCN(S(=O)(=O)c3ccc4c(c3)C(C)(C)C(=O)N4C)CC2)cc1	3	-5	-2	1	20	/
